# Source: PubChem (NMMLSC)
# Sampled rows, rich in hits. Any-hit rate of the full collection: about 1.2%.
# RGS4-Gao reg = modulates binding of RGS4 to human Galphao | P09471 | Multiplexed bead flow cytometry; actives lie on both sides | binding response (% of control), % at 10 µM | actives 0.33% (n = 220,000) | AID 1415; in the data active = binding response below about 49% or above about 150%; inactive = in between;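 note: fluorescent Galphao activated with aluminum fluoride binding bead-coupled RGS4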
# RGS7-Gao = modulates binding of RGS7 to human Galphao; AID 1439; P09471; actives 0.35% (n = 220,000); Multiplexed bead flow cytometry; actives lie on both sides; binding response (% of control), % at 10 µM; in the data active = binding response below about 49% or above about 150%; inconclusive = no clear call, values can overlap the other calls; inactive = in between;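 note: fluorescent Galphao held in activated GDP-AlF4 state binding bead-coupled RGS7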
# Avidin fluor = compound fluoresces at 488/530 nm on avidin beads; fluorescence (KMESF) at 10 µM; actives 0.38% (n = 220,000); compound fluorescence 488/530 nm, flow cytometry; active compounds read high; in the data active = fluorescence above about 47
# RGS8-Gao = modulates binding of RGS8 to human Galphao; multiplexed bead flow cytometry; actives lie on both sides; response (percent of control binding), % at 10 µM; actives 0.34% (n = 220,000); AID 1423; in the data active = response below about 60% or above about 140%; inactive = in between;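 note: Galphao activated as the GDP aluminium fluoride complex binding bead-coupled RGS8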
# GSH bead fluor = compound fluoresces at 488/530 nm on GSH beads | GSH beads flow cytometry, compound fluorescence 488/530 nm; active compounds read high | fluorescence (KMESF) at 10 µM | actives 0.25% (n = 190,000); in the data active = fluorescence above about 89;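 note: glutathione beads carrying GST-tagged Bcl family fusion proteins plus one bare bead set; values are compound well signal with DMSO vehicle wells as background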
# RGS16-Gao = RGS16-Galphao interaction regulator (human) | binding response (% of control), % at 10 µM | actives 0.38% (n = 220,000) | O15492+P09471 | bead-based flow cytometry RGS16-Galphao binding, fluorescence; actives lie on both sides | AID 1441; call rule not given here;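 note: Galphao activated by GDP with aluminum fluoride before binding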
# Target sequence (O15492 whole entry, looked up): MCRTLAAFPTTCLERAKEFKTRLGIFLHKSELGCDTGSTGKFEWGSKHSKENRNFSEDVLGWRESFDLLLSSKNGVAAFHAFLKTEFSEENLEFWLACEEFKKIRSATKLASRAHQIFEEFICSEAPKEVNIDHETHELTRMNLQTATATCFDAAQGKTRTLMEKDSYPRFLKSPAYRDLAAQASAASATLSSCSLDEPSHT
# Target sequence (P09471 whole entry, looked up): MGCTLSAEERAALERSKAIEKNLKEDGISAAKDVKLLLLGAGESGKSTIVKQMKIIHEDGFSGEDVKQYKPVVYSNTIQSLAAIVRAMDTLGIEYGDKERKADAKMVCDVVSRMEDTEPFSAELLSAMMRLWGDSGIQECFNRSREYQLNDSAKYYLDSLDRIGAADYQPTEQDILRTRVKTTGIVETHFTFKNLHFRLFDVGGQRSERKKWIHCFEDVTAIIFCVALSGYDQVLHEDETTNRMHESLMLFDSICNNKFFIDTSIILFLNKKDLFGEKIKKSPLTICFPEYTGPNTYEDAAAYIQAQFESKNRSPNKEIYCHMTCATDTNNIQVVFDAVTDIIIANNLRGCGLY
# * = called active by the depositor; u = inconclusive; x = no result given.
SMILES,RGS4-Gao reg,RGS7-Gao,Avidin fluor,RGS8-Gao,GSH bead fluor,RGS16-Gao
CC(C)(C)NC(=O)c1cccc(NC(=O)c2ccco2)c1,98,95,4,90,99*,80
CC(C(=O)Nc1ccc(S(=O)(=O)N2CCOCC2)cc1)N1C(=O)C2CC=CCC2C1=O (stereo unspecified),99,102,29,106,65,111
CCCC(=O)Nc1ccc2oc(-c3ccc(OC)c(Br)c3)nc2c1,103,109,54*,99,24,101
C/C(CCC(C)C)=N\Nc1cc(C)c2ccccc2n1,105,u,13,106,14,105
Cn1cc(CNCc2cn(C)nc2-c2ccc(C3CCCCC3)cc2)cn1,99,u,9,102,13,102
O=C(O)C(Cc1cc2ccccc2[nH]1)N1C(=O)C2CC=C(Cl)CC2C1=O (stereo unspecified),99,97,7,97,117*,104
COC(=O)C1CC(O)CN1S(=O)(=O)c1cccs1 (stereo unspecified),98,117,18,100,15,99
Cn1cccc1/C=C1\SC(=S)N(NC(=O)c2ccccc2O)C1=O,99,u,9,101,x,91
CCCCn1c(SCC(=O)c2cc(OC)ccc2OC)nc2cc(S(N)(=O)=O)ccc21,105,109,7,100,260*,106
COc1ccc(S(=O)(=O)Nc2nncs2)cc1,103,109,49*,104,20,116
CC1=NN(c2ccc(N)cc2)C(=O)C1,35*,12*,0,74,223*,-44
COC(=O)c1cc(OC)c(OC)c(OC)c1N,110,108,7,103,259*,113
COC(=O)C1=C(C)OC(N)=C(C#N)C1c1cc2cccc(C)c2nc1Cl (stereo unspecified),100,98,12,105,22,105
O=C(C1CCN(S(=O)(=O)N2CCC3(CC2)OCCO3)CC1)N1CCN(Cc2ccccc2)CC1,130,147,133*,98,26,123
CCc1ccc2c(c1)c1nc(C)sc1n2CC(=O)OC,104,102,51*,102,26,105
COc1ccc(-n2nc(C(=O)NCC(=O)N3CCN(c4ccccn4)CC3)c3ccccc3c2=O)cc1Cl,100,102,7,104,12,100
O=C(CCCN1C(=O)c2ccccc2C1=O)NC1=NCCS1,100,98,8,104,259*,96
O=C(Nc1ccc(Cl)c(C(F)(F)F)c1)N1CCCC(O)C1 (stereo unspecified),94,112,66*,96,14,101
Cc1ccc(C2(C)NC(=O)N(CC(=O)NCCC3=CCCCC3)C2=O)cc1 (stereo unspecified),100,100,9,102,24,101
O=C(Nc1cccc2ccccc12)NC1CCS(=O)(=O)C1 (stereo unspecified),96,128,58*,100,17,116
Cc1ccc(Nc2nnc(SCC(=O)NCc3ccco3)s2)cc1,95,94,7,102,259*,97
C/C(=N/NC(=O)c1cccc(N2CCCC2=O)c1)c1ccncc1,103,101,10,104,9,106
CCOc1ccc(-n2c(C)nc3cc(C(=O)NCCCN4CCOCC4)ccc32)cc1,107,107,8,117,34,151
CCOC(=O)CCn1nc(-c2ccc(Cl)cc2)cc1N,100,107,48*,97,36,99
O=C1COc2ccc(C(=O)COC(=O)c3ccc4ccccc4n3)cc2N1,101,102,6,103,12,106
SMILES,RGS4-Gao reg,RGS7-Gao,Avidin fluor,RGS8-Gao,GSH bead fluor,RGS16-Gao
CCOC(=O)C(NC(=O)CC)(Nc1nc2c(s1)CCCC2)C(F)(F)F (stereo unspecified),116,107,7,106,156*,111
COc1cc(/C=N/N(C)c2ccccc2)ccc1O,98,98,8,100,4,101
CN1CC(=O)N(CC(=O)NCc2ccc3c(c2)OCO3)C1=O,102,100,8,105,283*,106
Fc1ccc(NC(=S)N/N=C/c2ccc(F)c(F)c2)cc1,106,130,80*,102,22,110
O=C(Cn1nnc(-c2ccc(Cl)cc2)n1)NCc1ccco1,93,95,6,96,12,91
Cc1ccc(CNC(=O)c2cnc(-c3ccccn3)nc2C(F)(F)F)cc1,105,102,7,102,276*,99
CC(/C=N/n1c(-c2ccc(C)cc2)n[nH]c1=S)=C\c1ccco1,96,105,11,99,17,105
CC(=O)c1cc2c(C)c(C(=O)c3ccccc3)oc2cc1O,100,101,12,104,5,108
Cc1nn(C(C)C(=O)N2CCN(c3ccccn3)CC2)c(=O)c2cc3occc3n12 (stereo unspecified),107,110,47*,106,18,125
Cc1onc(-c2c(Cl)cccc2Cl)c1C(=O)N=C(N)N1CC(C)OC(C)C1 (stereo unspecified),101,u,9,102,x,96
NC(=O)NC(Cc1ccccc1)C(=O)Nc1ccc(S(N)(=O)=O)cc1 (stereo unspecified),99,103,7,101,253*,103
Cc1[nH]cnc1CSCCN,89,90,6,91,6,93
C=CCSc1nnc2nc3[nH]c4c(C)cccc4c3nn12,97,99,10,101,33,100
O=C(NC(=S)Nc1nc2ccccc2s1)c1cccs1,107,105,14,103,6,109
